Tests used:
Assay in all cases: log2 ratio of Biotin-Ahx-Ub-VS probe labelling (fragment/DMSO); higher = less target engagement (more negative = stronger competition), active = hit call of the paper (q ≤ 0.05, log2 ratio ≤ -1)
Settings in all cases: compound concentration: 200 uM; treatment time: 3 h
[1] = target: T1, USP19 (UniProt O94966)
T1 sequence (whole entry): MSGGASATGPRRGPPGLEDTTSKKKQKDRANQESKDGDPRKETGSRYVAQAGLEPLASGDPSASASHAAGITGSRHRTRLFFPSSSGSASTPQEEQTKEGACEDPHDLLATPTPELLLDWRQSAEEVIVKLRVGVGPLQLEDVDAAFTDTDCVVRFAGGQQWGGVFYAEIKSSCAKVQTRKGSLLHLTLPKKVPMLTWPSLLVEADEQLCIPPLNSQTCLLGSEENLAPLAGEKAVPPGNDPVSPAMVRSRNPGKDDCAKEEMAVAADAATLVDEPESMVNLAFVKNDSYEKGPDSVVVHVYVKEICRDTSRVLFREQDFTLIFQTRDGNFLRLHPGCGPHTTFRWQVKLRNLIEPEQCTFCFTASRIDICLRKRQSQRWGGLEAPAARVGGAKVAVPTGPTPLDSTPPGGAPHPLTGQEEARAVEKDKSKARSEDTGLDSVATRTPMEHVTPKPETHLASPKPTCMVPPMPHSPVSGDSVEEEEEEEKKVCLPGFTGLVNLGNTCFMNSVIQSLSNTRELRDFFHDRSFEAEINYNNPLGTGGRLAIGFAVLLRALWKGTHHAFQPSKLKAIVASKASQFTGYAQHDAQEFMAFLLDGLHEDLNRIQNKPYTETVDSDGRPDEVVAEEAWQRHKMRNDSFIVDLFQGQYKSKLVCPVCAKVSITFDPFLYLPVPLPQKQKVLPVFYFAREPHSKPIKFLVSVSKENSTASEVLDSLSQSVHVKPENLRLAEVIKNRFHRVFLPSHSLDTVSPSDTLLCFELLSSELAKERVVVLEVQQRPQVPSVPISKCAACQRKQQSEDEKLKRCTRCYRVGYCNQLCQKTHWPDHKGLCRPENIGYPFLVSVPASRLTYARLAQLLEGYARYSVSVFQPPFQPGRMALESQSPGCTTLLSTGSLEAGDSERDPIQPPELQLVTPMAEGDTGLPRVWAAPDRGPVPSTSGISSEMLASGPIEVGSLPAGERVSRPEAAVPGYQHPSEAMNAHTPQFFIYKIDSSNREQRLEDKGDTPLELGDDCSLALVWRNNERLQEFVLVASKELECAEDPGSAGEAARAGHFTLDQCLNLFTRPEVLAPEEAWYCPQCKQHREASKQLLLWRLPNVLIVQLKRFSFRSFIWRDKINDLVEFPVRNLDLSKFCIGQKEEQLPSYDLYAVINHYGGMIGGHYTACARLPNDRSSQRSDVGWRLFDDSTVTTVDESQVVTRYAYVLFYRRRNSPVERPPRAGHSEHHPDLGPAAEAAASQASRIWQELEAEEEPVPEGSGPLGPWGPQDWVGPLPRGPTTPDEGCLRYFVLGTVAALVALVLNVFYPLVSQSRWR
In short: (§1)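 HEK293T lysate (495 µg per sample, in Tris/CHAPS/IGEPAL buffer with protease inhibitors) was exposed in triplicate for 3 h to fragment at 200 µM or to vehicle, then to Biotin-Ahx-Ub-VS at 0.5 µM final for 1 h. Labelled DUBs were enriched on NeutrAvidin, digested with LysC and trypsin, and analysed by diaPASEF LC-MS/MS. Spectronaut label-free quantities were normalised to the global median, and values are average log2 ratios of fragment over vehicle from an unpaired t-test. Only proteins with ≥2 unique peptides were used.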

[2] = target: T2, USP22 (UniProt Q9UPT9)
T2 sequence (whole entry): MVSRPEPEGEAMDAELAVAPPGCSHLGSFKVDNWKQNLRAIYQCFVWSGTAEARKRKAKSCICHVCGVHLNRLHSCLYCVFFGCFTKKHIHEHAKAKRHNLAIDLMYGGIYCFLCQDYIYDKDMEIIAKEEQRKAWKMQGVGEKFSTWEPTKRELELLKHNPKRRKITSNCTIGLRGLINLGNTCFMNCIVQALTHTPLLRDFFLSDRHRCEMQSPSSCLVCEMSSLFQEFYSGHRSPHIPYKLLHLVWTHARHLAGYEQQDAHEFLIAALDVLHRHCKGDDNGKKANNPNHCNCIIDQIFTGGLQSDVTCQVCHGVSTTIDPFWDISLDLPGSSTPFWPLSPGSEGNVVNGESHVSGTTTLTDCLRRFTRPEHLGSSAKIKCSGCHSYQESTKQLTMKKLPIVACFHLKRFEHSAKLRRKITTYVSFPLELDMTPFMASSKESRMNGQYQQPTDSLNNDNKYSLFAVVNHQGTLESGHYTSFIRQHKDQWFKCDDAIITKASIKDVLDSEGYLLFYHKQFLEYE
In short: as §1

[3] = target: USP24 (UniProt Q9UPU5)
In short: as §1

[4] = target: T3, USP25 (UniProt Q9UHP3)
T3 sequence (whole entry): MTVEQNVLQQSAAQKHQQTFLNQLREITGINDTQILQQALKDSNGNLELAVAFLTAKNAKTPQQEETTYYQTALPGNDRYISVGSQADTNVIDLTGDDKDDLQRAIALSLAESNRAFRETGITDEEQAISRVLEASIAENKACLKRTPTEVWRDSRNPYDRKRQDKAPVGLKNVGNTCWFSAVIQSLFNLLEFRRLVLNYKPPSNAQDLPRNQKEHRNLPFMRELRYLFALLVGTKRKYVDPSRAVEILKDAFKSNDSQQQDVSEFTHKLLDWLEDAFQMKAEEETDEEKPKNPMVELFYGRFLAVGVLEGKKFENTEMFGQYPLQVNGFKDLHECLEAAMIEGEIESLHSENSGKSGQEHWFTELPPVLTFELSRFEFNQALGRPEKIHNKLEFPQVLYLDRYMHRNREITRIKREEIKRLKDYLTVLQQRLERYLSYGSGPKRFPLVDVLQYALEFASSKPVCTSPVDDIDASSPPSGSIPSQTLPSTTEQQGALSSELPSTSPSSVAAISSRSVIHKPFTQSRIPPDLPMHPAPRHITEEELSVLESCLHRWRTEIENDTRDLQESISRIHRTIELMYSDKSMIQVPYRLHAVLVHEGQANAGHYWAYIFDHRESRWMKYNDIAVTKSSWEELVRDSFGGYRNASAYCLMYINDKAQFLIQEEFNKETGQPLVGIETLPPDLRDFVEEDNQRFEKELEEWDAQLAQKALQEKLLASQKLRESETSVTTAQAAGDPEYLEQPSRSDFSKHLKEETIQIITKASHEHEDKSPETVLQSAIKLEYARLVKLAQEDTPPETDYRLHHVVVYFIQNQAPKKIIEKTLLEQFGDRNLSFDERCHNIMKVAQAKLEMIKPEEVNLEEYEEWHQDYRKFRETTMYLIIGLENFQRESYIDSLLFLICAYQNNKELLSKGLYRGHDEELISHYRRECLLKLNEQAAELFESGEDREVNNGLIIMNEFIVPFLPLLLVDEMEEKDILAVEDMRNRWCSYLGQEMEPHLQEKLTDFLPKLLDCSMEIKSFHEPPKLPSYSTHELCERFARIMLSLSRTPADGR
In short: as §1

[5] = target: T4, USP28 (UniProt Q96RU2)
T4 sequence (whole entry): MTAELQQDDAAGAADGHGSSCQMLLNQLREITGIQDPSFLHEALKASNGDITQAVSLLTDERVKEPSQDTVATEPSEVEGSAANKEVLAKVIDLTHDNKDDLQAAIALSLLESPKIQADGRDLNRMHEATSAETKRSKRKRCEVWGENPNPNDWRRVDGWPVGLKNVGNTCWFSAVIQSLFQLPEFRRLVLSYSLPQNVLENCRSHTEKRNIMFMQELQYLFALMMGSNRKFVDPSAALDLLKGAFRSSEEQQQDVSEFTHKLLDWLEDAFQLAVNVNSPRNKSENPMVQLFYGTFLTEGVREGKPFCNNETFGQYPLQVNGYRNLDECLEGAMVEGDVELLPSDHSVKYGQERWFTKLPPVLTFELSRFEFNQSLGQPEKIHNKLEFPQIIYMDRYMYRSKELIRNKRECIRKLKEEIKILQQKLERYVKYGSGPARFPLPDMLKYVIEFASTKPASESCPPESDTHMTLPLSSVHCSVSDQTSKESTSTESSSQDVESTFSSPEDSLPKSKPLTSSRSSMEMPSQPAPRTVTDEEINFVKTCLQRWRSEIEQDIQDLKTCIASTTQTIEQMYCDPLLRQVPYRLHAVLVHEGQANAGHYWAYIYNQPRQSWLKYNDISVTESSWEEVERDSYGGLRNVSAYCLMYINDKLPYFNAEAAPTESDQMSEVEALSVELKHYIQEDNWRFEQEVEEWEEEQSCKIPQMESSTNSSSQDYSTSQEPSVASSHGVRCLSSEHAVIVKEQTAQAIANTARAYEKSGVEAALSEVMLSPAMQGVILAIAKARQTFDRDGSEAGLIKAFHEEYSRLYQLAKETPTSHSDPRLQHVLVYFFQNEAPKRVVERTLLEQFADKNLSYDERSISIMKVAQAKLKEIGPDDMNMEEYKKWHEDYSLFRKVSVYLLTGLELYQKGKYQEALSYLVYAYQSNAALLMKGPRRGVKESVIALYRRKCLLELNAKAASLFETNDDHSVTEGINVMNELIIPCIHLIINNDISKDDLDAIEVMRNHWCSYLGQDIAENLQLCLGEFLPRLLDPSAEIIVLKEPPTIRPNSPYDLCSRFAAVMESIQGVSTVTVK
In short: as §1

Measured: log2 ratio of Biotin-Ahx-Ub-VS probe labelling

Sequence of USP24 (Q9UPU5 whole entry): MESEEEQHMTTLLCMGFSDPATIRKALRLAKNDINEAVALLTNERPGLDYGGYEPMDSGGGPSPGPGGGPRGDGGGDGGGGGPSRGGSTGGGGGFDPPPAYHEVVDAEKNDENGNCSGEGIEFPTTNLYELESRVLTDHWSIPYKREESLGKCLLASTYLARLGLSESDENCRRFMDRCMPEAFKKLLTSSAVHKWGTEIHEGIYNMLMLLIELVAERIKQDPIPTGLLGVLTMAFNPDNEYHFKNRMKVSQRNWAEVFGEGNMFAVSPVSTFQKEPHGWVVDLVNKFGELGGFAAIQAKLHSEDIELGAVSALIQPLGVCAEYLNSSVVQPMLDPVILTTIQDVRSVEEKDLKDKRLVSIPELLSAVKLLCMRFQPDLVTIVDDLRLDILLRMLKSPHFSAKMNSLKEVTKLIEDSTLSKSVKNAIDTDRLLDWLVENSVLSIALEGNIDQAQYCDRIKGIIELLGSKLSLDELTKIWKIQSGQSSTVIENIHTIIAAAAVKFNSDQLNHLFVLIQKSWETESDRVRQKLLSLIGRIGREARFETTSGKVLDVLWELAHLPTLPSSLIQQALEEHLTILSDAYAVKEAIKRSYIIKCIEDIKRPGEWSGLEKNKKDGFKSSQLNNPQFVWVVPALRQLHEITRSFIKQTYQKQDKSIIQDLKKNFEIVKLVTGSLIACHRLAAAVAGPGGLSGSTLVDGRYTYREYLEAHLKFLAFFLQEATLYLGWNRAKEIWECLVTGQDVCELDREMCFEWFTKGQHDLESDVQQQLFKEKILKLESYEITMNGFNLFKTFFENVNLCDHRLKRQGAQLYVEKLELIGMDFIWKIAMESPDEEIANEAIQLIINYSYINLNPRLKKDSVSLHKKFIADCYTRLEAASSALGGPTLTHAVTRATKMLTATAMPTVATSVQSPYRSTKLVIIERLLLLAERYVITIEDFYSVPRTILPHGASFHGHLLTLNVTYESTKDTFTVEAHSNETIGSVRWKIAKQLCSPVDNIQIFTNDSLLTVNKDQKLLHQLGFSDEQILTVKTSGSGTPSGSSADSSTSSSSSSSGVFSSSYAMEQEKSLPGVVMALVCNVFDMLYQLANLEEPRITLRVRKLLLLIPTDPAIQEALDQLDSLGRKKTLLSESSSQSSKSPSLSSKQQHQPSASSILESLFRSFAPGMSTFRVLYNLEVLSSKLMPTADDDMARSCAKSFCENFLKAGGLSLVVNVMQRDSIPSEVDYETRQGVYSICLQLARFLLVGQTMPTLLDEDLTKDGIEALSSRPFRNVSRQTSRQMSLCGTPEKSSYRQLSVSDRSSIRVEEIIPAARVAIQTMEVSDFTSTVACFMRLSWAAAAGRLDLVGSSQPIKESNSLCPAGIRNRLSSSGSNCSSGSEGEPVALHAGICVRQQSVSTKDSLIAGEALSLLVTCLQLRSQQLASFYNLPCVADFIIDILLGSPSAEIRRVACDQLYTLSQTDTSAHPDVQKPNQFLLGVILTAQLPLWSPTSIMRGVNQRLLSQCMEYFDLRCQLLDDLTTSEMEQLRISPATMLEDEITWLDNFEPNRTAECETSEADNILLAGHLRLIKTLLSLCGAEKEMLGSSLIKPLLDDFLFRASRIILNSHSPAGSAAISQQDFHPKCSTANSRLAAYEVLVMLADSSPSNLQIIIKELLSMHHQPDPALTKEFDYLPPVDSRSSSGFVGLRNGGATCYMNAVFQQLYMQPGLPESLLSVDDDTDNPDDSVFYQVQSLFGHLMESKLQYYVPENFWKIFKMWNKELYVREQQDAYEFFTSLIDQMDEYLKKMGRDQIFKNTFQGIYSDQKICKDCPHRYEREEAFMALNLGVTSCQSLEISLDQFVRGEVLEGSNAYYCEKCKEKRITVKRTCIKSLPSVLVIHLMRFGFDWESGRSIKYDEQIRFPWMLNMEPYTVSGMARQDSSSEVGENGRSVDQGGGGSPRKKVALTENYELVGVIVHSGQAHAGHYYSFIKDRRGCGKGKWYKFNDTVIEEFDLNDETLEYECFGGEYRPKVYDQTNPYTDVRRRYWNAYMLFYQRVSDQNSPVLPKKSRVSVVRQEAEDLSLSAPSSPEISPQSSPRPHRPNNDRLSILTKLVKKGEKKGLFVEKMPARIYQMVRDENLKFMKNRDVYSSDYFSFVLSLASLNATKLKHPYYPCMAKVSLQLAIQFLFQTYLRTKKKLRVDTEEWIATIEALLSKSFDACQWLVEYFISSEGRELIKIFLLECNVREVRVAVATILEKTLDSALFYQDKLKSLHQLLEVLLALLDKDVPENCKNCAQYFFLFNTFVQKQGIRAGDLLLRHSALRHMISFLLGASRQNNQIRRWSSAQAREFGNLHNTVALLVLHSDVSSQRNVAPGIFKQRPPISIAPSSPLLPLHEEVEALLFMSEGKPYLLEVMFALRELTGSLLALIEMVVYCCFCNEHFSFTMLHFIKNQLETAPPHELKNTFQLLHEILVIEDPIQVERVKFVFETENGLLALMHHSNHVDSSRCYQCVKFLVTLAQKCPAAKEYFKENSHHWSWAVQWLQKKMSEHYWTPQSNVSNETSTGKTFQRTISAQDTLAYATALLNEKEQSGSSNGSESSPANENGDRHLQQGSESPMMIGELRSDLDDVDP

Cc1nc(CN2CCCN(C(=O)CCl)CC2)no1.Cl
inactive: [1] 0.0547 | [2] 0.125 | [3] 0.252 | [4] 0.233 | [5] -0.00501

From the supplement of paper PMC11732987, “Enantioselective OTUD7B fragment discovery through chemoproteomics screening and high-throughput optimisation” (Communications Chemistry, 2025)
